Measured values published in PubChem BioAssay.
Activity calls are given as the source filed them.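 Rule for the calls: active = inhibition of the reporter signal at or above 50%; inactive = inhibition below 50%.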

Assay: inhibitors of poly I:C-induced TLR3 signaling, primary screen, cell-based, poly I:C stimulus, luciferase, 10K MLSCN set (AID 602277)
Conditions: HEK293-TLR3 RL24 IRF3 luciferase reporter, at 10 µM, stronger effect = higher value

inhibition, inactive:
CCOc1ccc(NC(=O)CN2CCN(CC(=O)Nc3ccc(F)c(F)c3)CC2)cc1 23%, C=C(C)COc1ccc(-c2nc(N)ncc2Oc2ccccc2OCC)c(O)c1 -3.29%, Clc1ccccc1-c1nnc2sc(-c3ccccn3)nn12 14.1%, CCOc1cccc(C(=O)Nc2cccc(-c3nc4ncccc4o3)c2C)c1 -11.2%, CCOC(=O)N1CCN(S(=O)(=O)c2cc(Cl)c(OC)cc2Cl)CC1 1.26%, CCCCN(CC)S(=O)(=O)N1CCC(C(=O)NCc2ccc(F)cc2)CC1 15.9%, Cc1ccc(Nc2nnns2)cc1C 7.21%, C=CCn1c(=O)/c(=C/c2ccc(O)cc2)s/c1=C(/C#N)c1nnc2n1CCCCC2 -30%, CC(=O)Nc1c(Cl)n(C(C)=O)c2ccccc12 21%, COc1ccc(OC)c(S(=O)(=O)Nc2ccccc2C(=O)O)c1 18.9%, Cc1ccc(C)c(NC(=O)C2CCC(C)(C(=O)O)C2(C)C)c1 (stereo unspecified) 30.8%, Oc1ccc(N2CCN(C(c3cccnc3)c3nnnn3Cc3ccccc3)CC2)cc1 (stereo unspecified) -11.5%, CC(C(=O)N1CCOCC1)N1c2cccc3cccc(c23)S1(=O)=O (stereo unspecified) 20.6%, Cc1nc2ccccn2c1/C(O)=C1\C(=O)C(=O)N(CCN2CCOCC2)C1c1cccs1 (stereo unspecified) 7.4%, COC(=O)c1cc(OC)c(OC)cc1NC(=O)CC1CCCCC1 11.2%, COc1ccccc1C(=O)Nc1c2c(nn1-c1cccc(C)c1C)CS(=O)(=O)C2 19.1%
